Insulin prom inh = inhibitors of insulin promoter-driven GFP, primary screen, imaging, TRM-6 cells (human fetal islet line), eGFP reporter, cell count | 130,000 tested, 0.9% active | reporter expression induced with tamoxifen | AID 1273, 2008 | inhibition, % at 2 µM;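 active = inhibition above the mean plus 3 SD, with well images judged a real hit on visual review, cut at about 60% in these data, passing the limit was not always enough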
KCC2 mod = KCC2 cotransporter modulators, thallium flux, primary screen, cell-based, HEK293 KCC2, FluoZin-2 fluorescence, MLSMR | Solute carrier family 12 member 5 (Homo sapiens), Q9H2X9 | KCC2 cells, thallium flux FluoZin-2 fluorescence | B-score of Tl+ flux slope (higher = more flux/activation; lower = inhibition) at 10 µM | 190,000 tested, 2.2% active;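 active = thallium flux slope and its plate-corrected score both differing from the plate sample mean at a set confidence after two filtering rounds, in either direction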;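 note: slope of fluorescence scaled to starting intensity during 10 to 20 s after thallium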
WT yeast gro inh = growth inhibition of WT strain, primary screen, mitochondrial fusion inhibitor project, WT and mutant strains, chemical genetic; 190,000 tested, 2.1% active; inhibition, % at 10 µM; mitochondrial fusion phenotypic screen; in the data active = inhibition above about 58%; tested in S. cerevisiae
Lmaj promast = Leishmania major promastigote growth inhibition, primary screen. AID 1063, 2008. inhibition, % at 10 µM. 200,000 tested, 9% active. Leishmania major promastigotes, resazurin fluorescence viability; in the data active = inhibition above about 50%;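 note: promastigotes grown with compound for 44 hours at 28 °C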
Ins promoter up = insulin promoter activators in MIN6 cells, imaging, high-content screening, mouse beta cells | 190,000 tested, 0.3% active | z-score at 5 µM | AID 1625, 2009 | MIN6 insulin promoter-GFP reporter; hits give high values;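 active = z-score above 3 at 5 µM with at least 500 cells counted in the well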
ROMK primary = ROMK potassium channel modulators, primary screen, cell-based, thallium flux, MLSMR library; ATP-sensitive inward rectifier potassium channel 1 (Homo sapiens), P48048; Tet-inducible ROMK, thallium flux fluorescence; actives lie on both sides; B-score at 10 µM; 130,000 tested, 2% active; AID 1918, 2009;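 active = signal ratio slope over the read window, or its plate-corrected B-score, at least 3 SD from the plate mean, either direction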;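 note: B-score of the F/F0 ratio slope over 7 to 12 s after thallium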
Target sequence (P48048 whole entry, looked up): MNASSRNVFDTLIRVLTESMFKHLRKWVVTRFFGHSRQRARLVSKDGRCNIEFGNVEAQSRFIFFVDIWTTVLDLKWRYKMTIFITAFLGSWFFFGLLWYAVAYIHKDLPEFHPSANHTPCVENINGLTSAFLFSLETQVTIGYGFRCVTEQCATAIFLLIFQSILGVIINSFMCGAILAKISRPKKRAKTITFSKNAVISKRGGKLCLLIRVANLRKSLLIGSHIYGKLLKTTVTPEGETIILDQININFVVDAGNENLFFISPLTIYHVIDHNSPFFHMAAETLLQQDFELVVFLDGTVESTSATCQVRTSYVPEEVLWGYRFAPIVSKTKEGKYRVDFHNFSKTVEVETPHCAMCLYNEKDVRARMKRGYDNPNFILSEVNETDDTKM
Large screens that a line does not name were inactive. Most compounds without a hit are left out; they make up all but 12% or so of the library.

Cc1ccc(C)c(N(CC(=O)NCc2ccc3c(c2)OCO3)C(=O)CCC(=O)Nc2ccccn2)c1	Lmaj promast 56.3 (no result: Insulin prom inh, ROMK primary)
CCOc1cc(C2NN=C(c3ccc(C)cc3)S2)ccc1O (stereo not given)	KCC2 mod 41 (no result: ROMK primary)
COc1ccc(Cn2nnnc2C(c2cccs2)N2CCOCC2)cc1 (stereo not given)	Insulin prom inh 100 (no result: ROMK primary)
COC(=O)c1cc2c(ccn2-c2ccc(F)cc2)n1C(C)C	none (no result: ROMK primary)
Cc1nonc1C(=O)N/N=C/c1ccc(O)cc1O	Lmaj promast 98
Cc1c(NC(=O)c2ccc(C(C)(C)C)cc2)cccc1[N+](=O)[O-]	none
Cn1c(-c2ccc(F)cc2)cnc1SCC(=O)N1CCCc2ccccc21	Ins promoter up inconclusive
FC(F)(F)c1cc(CCN2C(=S)NC[C@@H]2Cc2ccccc2)cc(C(F)(F)F)c1	WT yeast gro inh 64.0 (no result: Insulin prom inh, ROMK primary)
O=[N+]([O-])c1cccc2c(N3CCCC3)ccnc12	Lmaj promast 88.0 (no result: Insulin prom inh)
Cc1noc(NS(=O)(=O)c2ccc(NC(=O)Nc3ccc(Cl)c(Cl)c3)cc2)c1C	Insulin prom inh 75
CN(Cc1cccnc1)C(=O)CC1C(=O)NCCN1Cc1ccc(-c2ccccc2)cc1 (stereo not given)	none
CC(C)(C)[C@@H]1C=C(C(=O)N2CCN(Cc3ccccc3)CC2)O[C@H](OCc2ccc(CO)cc2)C1	WT yeast gro inh 70 (no result: Insulin prom inh, ROMK primary)
Cc1ccc(N2C(=O)CN(Cc3sccc3C)C2=S)cc1C	none
COc1ccccc1NC(=S)N1CCC(NC(=O)c2ccco2)CC1	none (no result: Ins promoter up)
Nc1cc(N)nc(SCc2nnnn2-c2ccc(Cl)cc2)n1	none
COc1ccc(C2CC(c3ccccc3)=NN2c2ccc(/C=N/NC(=O)c3ccncc3)cc2)cc1 (stereo not given)	none (no result: Ins promoter up, ROMK primary)
Cc1ccc(C)c(NC(=O)Cc2ccc(S(=O)(=O)N3CCCCC3)s2)c1	none (no result: Insulin prom inh)
Oc1ccccc1OCCOc1ccccc1OCCOc1ccccc1O	none (no result: Insulin prom inh, WT yeast gro inh, Lmaj promast, ROMK primary)
COc1cccc(-c2nnc3n2N=C(c2cc(OC)ccc2OC)CS3)c1	none (no result: Insulin prom inh, KCC2 mod)
O=C(O)Cc1ccc(C(=O)c2ccccc2F)s1	none (no result: KCC2 mod)
COc1cc(NS(=O)(=O)c2ccc(NC(=O)COc3ccc(C)cc3C)cc2)nc(OC)n1	none (no result: ROMK primary)
N#Cc1ccc(-c2ccc(OCC(O)CN3CCOCC3)cc2)cc1 (stereo not given)	Lmaj promast 84
c1ccc2c(c1)ncn2CCCCOc1ccc2c(c1)CCC2	WT yeast gro inh 69, Lmaj promast 56 (no result: KCC2 mod)
O=C(NCCS(=O)(=O)c1ccc(Cl)cc1)c1ccc(F)cc1	none (no result: KCC2 mod)
CCCN1C(=O)/C(=C\c2ccncc2)SC1=Nc1ccccc1	none
COc1cccc(CNC23CC4CC(CC(C4)C2)C3)c1OCc1ccccc1	Lmaj promast 91.6 (no result: Insulin prom inh)
C(=N\Nc1nc(N2CCCCC2)nc(N2CCCCC2)n1)/c1c[nH]c2ccccc12	WT yeast gro inh 62.8 (no result: Insulin prom inh, KCC2 mod)
CCOc1ncccc1C(=O)N1CCN(S(=O)(=O)c2ccccc2)CC1	none
Cc1ccc(S(=O)(=O)N2CCCN(S(=O)(=O)C3CCS(=O)(=O)C3)CC2)cc1 (stereo not given)	none (no result: ROMK primary)
Oc1c(N=Nc2ccccn2)ccc2ccccc12	KCC2 mod 53, Lmaj promast 100, Ins promoter up inconclusive (no result: ROMK primary)
CC(=C1C(=O)c2ccccc2C1=O)N1CCc2ccccc2C1	Lmaj promast 92 (no result: KCC2 mod)
C=C1CCC2C(C)(C)[C@H](O)CC[C@@]2(C)[C@@H]1COc1cc(=O)oc2ccccc12 (stereo not given in full)	Lmaj promast 98
COc1ccc(CCNC(=O)COc2ncnc3ccccc23)cc1	none
CN1/C(=C\C=C2/SC(=S)NC2=O)C(C)(C)c2ccccc21	Lmaj promast 92 (no result: Insulin prom inh, Ins promoter up, ROMK primary)
CCCCCCC(=O)N/N=C/c1ccc(Br)cc1	none (no result: ROMK primary)
OC(COc1ccccc1)CN1CCN(CC(O)COc2ccccc2)CC1 (stereo not given)	Lmaj promast 87.0 (no result: Insulin prom inh)
CCCCOC(=O)c1ccc(NC(=S)NC(=O)c2c(Br)c(C)nn2C)cc1	KCC2 mod 29 (no result: ROMK primary)
Cc1ccc(/C=C2/SC(=S)N(CCC(=O)N3CCN(C)CC3)C2=O)cc1	Lmaj promast 97 (no result: Insulin prom inh)
Nc1cccc2c1C(=O)N(C(=O)c1cccc(S(=O)(=O)N3CCCC3)c1)C2=O	Ins promoter up 3.1
CCC(=O)Nc1cccc(C(=O)/C=C/c2cc(Br)ccc2OC)c1	Insulin prom inh 94, WT yeast gro inh 89, Lmaj promast 100
Cc1cc(C(=O)N/N=C/c2ccc([N+](=O)[O-])o2)c(C)o1	none (no result: Insulin prom inh, WT yeast gro inh, Lmaj promast, ROMK primary)
Nc1ncc(Br)cc1N=Cc1ccccc1	Insulin prom inh 75.8 (no result: ROMK primary)
CCOc1cc(/C=C2\SC(=N)N(c3nccs3)C2=O)ccc1OCCN1CCOCC1	Lmaj promast 96.9
OCC1(Cc2ccccc2)CCCN(Cc2cnn(-c3ccccc3)c2)C1 (stereo not given)	Lmaj promast 89.0
CCc1ccc(/C=C2\SC(=S)N(CCC(=O)NC3=NCCS3)C2=O)cc1	none
Cc1cccc(Oc2coc3cc(OC(=O)c4cncc(Br)c4)ccc3c2=O)c1	none (no result: ROMK primary)
O=C(Nc1ccccc1N1CCOCC1)c1cc(-c2ccco2)nc2ccccc12	none (no result: KCC2 mod)
C=CCSc1nc2ccccc2n1S(=O)(=O)c1ccc(C)cc1	Insulin prom inh 94.7 (no result: Ins promoter up)
O=C(Nc1ccc(N2CCCCC2)cc1)c1ccccn1	WT yeast gro inh 61
CCC(=O)n1nc(-c2ccc(Cl)cc2)nc1SC	none (no result: Ins promoter up)
COc1ccc(NC(=O)N2CCCCC2c2cccnc2)cc1 (stereo not given)	Lmaj promast 85.3 (no result: Ins promoter up, ROMK primary)
COc1ccc(NC(=O)c2cccc(NC(=O)C(C)C)c2)c([N+](=O)[O-])c1	Lmaj promast 73 (no result: Insulin prom inh, ROMK primary)
Clc1nssc1=Nc1ccc(Br)cc1	WT yeast gro inh 71
O=c1[nH]c(=O)n(Cc2ccccc2)c2nc(-c3ccco3)cc(C(F)(F)F)c12	none (no result: Insulin prom inh)
CCN1CCN(S(=O)(=O)c2cc(OCC(=O)NC3CCCCC3)c(C)cc2Cl)CC1	none (no result: ROMK primary)
COc1ccccc1NS(=O)(=O)c1ccc(O)c(NC(=S)NCC2CCCO2)c1 (stereo not given)	none (no result: Insulin prom inh, WT yeast gro inh, Lmaj promast, ROMK primary)
COc1cnn(-c2ccc(C)cc2)c(=O)c1Cl	none
Cc1ccc(SCC(=O)N2N=CCC2c2ccccc2)cc1 (stereo not given)	Lmaj promast 84
CO/N=C/c1ccc(N2CCCC2)c([N+](=O)[O-])c1	none
Cc1ccc(C(=O)Nc2cccc(N(C)S(C)(=O)=O)c2)cc1S(=O)(=O)Nc1ccccc1	Lmaj promast 75.3 (no result: Insulin prom inh, KCC2 mod, ROMK primary)
OC1(c2ccc(Cl)cc2)CCN(Cc2nc(-c3cnccn3)no2)CC1	none (no result: Insulin prom inh, KCC2 mod)
Cc1cccc(Oc2nc(-c3ccccc3)cc(C)c2S(C)(=O)=O)c1C	none
C/C(=N\NC(=O)c1ccc(CSc2nncn2C)cc1)c1cccs1	none (no result: Insulin prom inh)
